Gal4-VP16 FLuc: VP16 counterscreen qHTS for inhibitors of ROR gamma transcriptional activity. Drosophila S2 Gal4-VP16 UAS-luciferase, luminescence, 20 h. Potency, µM (highest dose often 53.6 µM), actives largely listed as inhibitors. actives 3.5% (n = 310,000). AID 2546, 2010;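 also: Gal4-VP16 expression switched on by copper sulfate through the metallothionein promoter; nearly all actives have a fitted effect of over 50% in size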
TDP1 cell noCPT: qHTS for Inhibitors of human tyrosyl-DNA phosphodiesterase 1 (TDP1): qHTS in cells in absence of CPT; DT40 Tdp1-/- hTDP1 cells, no CPT, ATP luminescence, 48 h; Potency, µM (highest dose often 46.2 µM), actives largely listed as inhibitors; actives 15% (n = 420,000); also: nearly all actives have a fitted effect of over 55% in size
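Stably hTDP1-transfected Tdp1-null chicken DT40 cells were treated with library compounds minus camptothecin and grown for at least 48 hr at 37 °C, after which cellular ATP was quantified by luminescence.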
DT40 TDP1 CPT: qHTS for Inhibitors of human tyrosyl-DNA phosphodiesterase 1 (TDP1): qHTS in cells in presence of CPT; chicken DT40 Tdp1-/-;hTDP1 cells + 20 nM CPT, ATP luminescence, 48 h; actives 12% (n = 420,000); Potency, µM (series often up to 46.2 µM), hits mostly inhibitors; also: nearly all actives have a fitted effect of over 55% in size
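Cell growth measured by CellTiter-Glo luminescence after a minimum 48 h, 37 C compound exposure with 20 nM CPT in Tdp1-knockout DT40 cells stably expressing hTDP1, seeded 400/well; qHTS titration format.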
IL1B secr inh: qHTS for Inhibitors of Inflammasome Signaling: IL-1-beta AlphaLISA Primary Screen; activity change, % at 57.5 µM; THP-1 LPS/ATP IL-1B secretion, AlphaLISA, 16 h; active compounds read low; actives 4.7% (n = 360,000); in the data active = activity change below about -50%; inconclusive = mostly about -30% to -49%
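THP-1 cells pretreated 1 hr with compounds (up to 57.5 uM final), then stimulated with LPS (250 ng/mL final) plus ATP (1.25 mM final); secreted IL-1B measured by AlphaLISA after 16 hr, decreased signal indicating inhibition.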
ELG1 repair inh: qHTS screen for small molecules that inhibit ELG1-dependent DNA repair in human embryonic kidney (HEK293T) cells expressing luciferase-tagged ELG1. HEK293T ELG1-luciferase reporter, luminescence, 16 h; DNA damage induced by 5-fluorouridine. Potency, µM (series often up to 46.1 µM), usual class: inhibitors. actives 2.3% (n = 330,000); also: nearly all actives have a fitted effect of over 55% in size
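Step one: seed 2,000 cells per well. Step two: pin-transfer compound or DMSO alongside 5-fluorouridine. Step three: incubate 16 hr, 37 °C, 5% CO2. Step four: add ONE-Glo, wait 30 min, read luminescence.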
RORg inh: qHTS for inhibitors of ROR gamma transcriptional activity. Nuclear receptor ROR-gamma (Mus musculus), P51450. Potency, µM (top dose mostly 53.6 µM), most hits filed as inhibitors. Drosophila S2 Gal4-RORgamma UAS-luciferase reporter, 20 h. actives 5.4% (n = 310,000); also: nearly all actives have a fitted effect of over 60% in size
Target sequence (P51450 whole entry, looked up, the tested form may be a part): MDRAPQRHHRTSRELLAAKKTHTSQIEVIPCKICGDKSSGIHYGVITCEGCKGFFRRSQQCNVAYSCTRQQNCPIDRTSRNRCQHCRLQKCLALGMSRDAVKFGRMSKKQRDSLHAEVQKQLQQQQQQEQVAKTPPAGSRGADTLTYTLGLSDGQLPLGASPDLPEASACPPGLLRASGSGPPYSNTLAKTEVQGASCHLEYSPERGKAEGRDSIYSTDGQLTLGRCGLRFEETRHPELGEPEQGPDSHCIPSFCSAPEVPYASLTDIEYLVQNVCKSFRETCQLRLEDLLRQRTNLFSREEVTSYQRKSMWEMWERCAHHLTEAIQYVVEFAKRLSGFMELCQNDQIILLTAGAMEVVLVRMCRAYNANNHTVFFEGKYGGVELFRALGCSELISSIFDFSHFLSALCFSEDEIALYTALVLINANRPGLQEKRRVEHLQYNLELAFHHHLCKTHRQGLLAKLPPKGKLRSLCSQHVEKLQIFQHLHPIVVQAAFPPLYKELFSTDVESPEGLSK
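Drosophila S2 cells stably expressing Gal4-DBD/mouse RORγ fusion under metallothionein promoter plus UAS-luciferase; compound 1 h, then 700 uM CuSO4 induction for 20 h at ambient temperature; inhibition read as reduced luminescence.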
Hits are given with their value; i = inactive; ? = inconclusive; nt = not tested or not shown; [ ] = remark or other dose. An excerpt weighted towards active compounds, which were near 21% of everything screened. Unless noted, calls follow the shape of the dose curve; as a rule, active = well fitted curve in the direction sought with a large enough effect; inconclusive = small, poorly fitted or top-dose-only effect, or another doubt; inactive = no such curve, though single readings can be large; an effect the other way counts as inactive or inconclusive.

SMILES	Gal4-VP16 FLuc	TDP1 cell noCPT	DT40 TDP1 CPT	IL1B secr inh	ELG1 repair inh	RORg inh
O=C(Nc1ccccc1)N1CC[C@@]2(CCCN(C(=O)c3cc(C(F)(F)F)cc(C(F)(F)F)c3)C2)C1	i	?	i	nt	nt	i
Cc1ccc(OCCC(=O)OCC(=O)N2CCN(S(=O)(=O)c3ccc(Cl)cc3)CC2)cc1	nt	?	?	-59	i	nt
COc1ccc(CS(=O)(=O)/C(Cl)=C(/Cl)C(=O)Nc2ccc(OC)nc2)cc1	3.2µM	0.58µM	0.58µM	-120	?	5µM
Nc1sccc1C(=O)N1CCN(c2ccccc2)CC1	nt	16.4µM	18.4µM	i	nt	nt
COc1ccc2nc(NC(=O)c3ccc([N+](=O)[O-])o3)sc2c1	11µM	13µM	23µM	-88	?	?
CCCCCC(=O)Nc1ccc(C(=O)CN2C(=O)NC3(CCCCCC3)C2=O)cc1	nt	3.7µM	5.8µM	i	i	nt
COc1ccc(CCNC(=O)c2c[nH]c3ccc(F)cc3c2=O)cc1OC	i	13µM	?	i	?	i[1.91 µM]
CCOC(=O)c1cc(-c2ccccc2)n(-c2cccc(C(=O)Nc3cccc(F)c3)c2)c1C	nt	?	i	nt	nt	nt
[O]=[Bi][O]C(=O)[O][Bi]=[O]	i	i	?	nt	nt	i[10 µM]
COc1ccc(NC(=O)c2cc3c([nH]c2=O)CC(c2ccccc2)CC3=O)cc1 (stereo unspecified)	nt	i	i	nt	nt	nt
Cc1ccccc1OCC(O)Cn1c(Br)nc2c1c(=O)[nH]c(=O)n2C (stereo unspecified)	i	?	13µM	i	?	i
COc1ccc(Oc2ccc(N/C=C3/CCCC3=O)cc2)cc1	i	?	?	i	i	?
COCCn1c(=O)c(-c2cc(F)cc(F)c2)nc2cnc(Oc3cccc(Cl)c3)nc21	i	i	?	nt	nt	i
O=C(c1ccccc1C(=O)N1CCN(c2ccccc2)CC1)N1CCN(c2ccccc2)CC1	i	?	?	i	i	i
COc1ccc(OC)c(NC(=O)NNC(=O)COc2ccc([N+](=O)[O-])cc2)c1	i	i	i	i	i	i
COCCCNC(=O)C1CCN(c2cc(C)nc3c(-c4ccc(Cl)cc4)c(C)nn23)CC1	nt	i	i	nt	nt	nt
Cc1ccc(C)c(N2CCN(C(=O)Cn3cnc4sc(C)c(S(=O)(=O)N5CCN(c6ncccn6)CC5)c4c3=O)CC2)c1	nt	9.2µM	18µM	nt	nt	nt
CCCCN1CNC(=S)N(CCc2ccccc2)C1	4.5µM	?	i	i	i	2.8µM
CC(C)c1ccc(NC(=O)c2ccc(F)c(S(=O)(=O)N3CCCC3)c2)cc1	nt	?	10.3µM	nt	nt	nt
CS(=O)(=O)N1CCC(n2c(C(F)(F)F)nc3cccnc32)CC1	nt	i	i	nt	nt	nt
O=C(CN1C(=O)NC2(CCCC2)C1=O)Nc1ccc(F)c([N+](=O)[O-])c1	i	?	i	-66	i	i
CCC(C)[C@H](NC(=O)[C@@H]1Cc2c([nH]c3ccccc23)C2c3ccccc3C(=O)N21)C(=O)NCC1CCCO1 (stereo partly specified)	i	16.4µM	?	i	i	i
COc1ccccc1N1C(=O)c2cccc3cccc(c23)C1=O	nt	i	i	i	i	nt
CCCN1CCN(CCCNC(=O)c2cc3c(s2)-c2ccccc2OC3)CC1	i	?	?	?	?	i
COc1ccc(C2Nc3ccccc3C(=O)N2NC(C)=O)cc1OC (stereo unspecified)	i	i	i	i	i	i
SMILES	Gal4-VP16 FLuc	TDP1 cell noCPT	DT40 TDP1 CPT	IL1B secr inh	ELG1 repair inh	RORg inh
N#C/C(=C/C1=C(N2CCOCC2)C(=C/c2ccccc2)/CC1)C(=O)Nc1ccccc1F	nt	16µM	13µM	i	nt	nt
COc1ccc(C(=O)NCc2ccc3c(c2)CCN3C(=O)c2cccc(C)c2)cc1OC	nt	i	i	nt	nt	nt
COc1ccc(N2CCN(C(=O)c3ccc(COc4ccc5c(C)cc(=O)oc5c4)cc3)CC2)cc1	i	16.4µM	?	i	?	i
CCOC(=O)c1ccccc1NC(=O)c1sc2ncn(Cc3cccc(F)c3)c(=O)c2c1C	nt	i	?	nt	nt	nt
Cc1ccc(CCc2nnc(SCC(=O)Nc3ccccc3Cl)n2-c2ccccc2)o1	i	?	?	-63.6	?	?
COc1ccccc1NC(=O)CCN1CCCCC1	nt	i	i	nt	nt	nt
CC(C)(C)C(=O)Cn1ncc(Cl)c(Cl)c1=O	i	10.3µM	16.4µM	-100.5	?	i
CCOC(=O)c1cccc(NC(=O)NCCc2c(C)nn(C)c2C)c1	nt	?	i	nt	nt	nt
COc1cc2nc(CN3CCN(S(=O)(=O)c4cc(C)ccc4C)CC3)[nH]c(=O)c2cc1OC	nt	?	?	i	15µM	nt
Cc1c(C(=O)c2ccc(N(C)C)cc2)c2ccccn2c1CCC#N	i	?	i	-73	i	i
COc1ccc(Nc2nc(-c3cccs3)cs2)cc1	i	23.1µM	20.6µM	i	?	?
COc1ccc(C(CNC(=O)CCC(=O)c2ccc(C)s2)N2CCOCC2)cc1 (stereo unspecified)	nt	i	i	i	i	nt
Cc1ccc(C(C)CCN2CCOc3ccc(CN4CCOCC4)cc3C2)o1 (stereo unspecified)	nt	i	i	nt	nt	nt
CSc1ccc(C2C(C#N)=C(N)Oc3c2ccc(=O)c2c(C)oc(C)c32)cc1 (stereo unspecified)	?	16µM	18µM	i	i	6.3µM
N#CCc1ccc(NC(=O)c2cc(S(=O)(=O)N3CCOCC3)ccc2Cl)cc1	i	18µM	16µM	i	i	i
CCOC(=O)C1(Cc2ccccc2C)CCCN(C(=O)c2ccc3nccnc3c2)C1 (stereo unspecified)	i	21µM	?	i	23µM	i
NCCCC[C@H](NC(=O)[C@H](Cc1c[nH]c2ccccc12)NC(=O)[C@H](CC(=O)O)NC(=O)[C@H](Cc1cnc[nH]1)NC(=O)[C@H](CO)NC(=O)[C@H](Cc1c[nH]c2ccccc12)NC(=O)[C@H](Cc1cnc[nH]1)NC(=O)[C@@H]1CCC(=O)N1)C(=O)N1CCC[C@H]1C(=O)NCC(N)=O	i	nt	nt	nt	nt	i
COc1ccc(C2COc3c(ccc(O)c3OC)C2)c(OC)c1O (stereo unspecified)	i	i	?	nt	nt	i
COc1ccccc1NC(=O)c1ccc2c(c1)N(CC(=O)NC(C)(C)C)C(=O)C(C)(C)O2	i	i	i	i	i	i
c1csc(COc2ccccc2CNC2CCCCC2)c1	i	?	?	-73	i	i
COc1ccc(Oc2ccccc2/C=N/O)cc1	i	i	i	i	i	i
O=C(O)c1ccc(CN2C(=O)CSC2=S)cc1	?	18µM	18µM	i	i	10µM
CC(=O)c1ccc2c(c1)Nc1ccccc1S2	i	?	i	i	i	i

Source: PubChem BioAssay
